Results published in PubChem BioAssay (Tox21).
Inconclusive results are not listed. A call without a number means that no potency is given here. Unmarked numbers belong to inactive results. Activity calls are given as the source filed them. Calls follow the shape of the dose curve; as a rule, active = well fitted activation curve with a large enough effect in the repeat runs; inconclusive = weak or mixed curves; inactive = flat fitted curve, though single readings scatter.
Potency is read from the fitted curve at half-maximal effect.

Assay: A CellTox Green Cytotoxicity Assay to monitor cytotoxicity in HEK293 cells - 40 hour (AID 1224871); also: nearly all actives have a fitted effect of over 45% in size
Conditions: CellTox Green fluorescence; series mostly up to 76.8 µM
From the text: National Center for Advancing Translational Sciences [NCATS]
NIH Chemical Genomics Center [NCGC]
U.S. Environmental Protection Agency [EPA]
National Institutes of Environmental Health Sciences [NIEHS]
National Toxicology Program [NTP]
Cell-based models are critical for drug discovery. Determining the natural cytotoxic effects resulting from test compounds is an essential research activity. A CellTox Green Cytotoxicity Assay to monitor cytotoxicity in real time of continues cell culture during 40 hours of the compound treatment was used to screen Tox21 10K library compounds in Hek293 cells. CellTox Green Cytotoxicity Assay is a nonlytic, homogeneous, biofluorescent method to measure cytotoxicity in cell culture after experimental manipulation. The assay system uses a proprietary asymmetric cyanine dye that is excluded from viable cells but preferentially stains the dead cell's DNA. […] Viable cells produce no appreciable increases in fluorescence. Therefore, the fluorescence signal produced by the binding interaction with dead cell DNA is proportional to cytotoxicity.
The mixture of Hek293 cell suspension and reagents were dispensed at 600cells/6 ul/well in 1536-well tissue culture treated black solid bottom plates using a Multidrop dispenser. After the assay plates were incubated at a 37 C/5% CO2 incubator for 5 hours, 23 nL of compounds dissolved in DMSO, positive and negative controls was transferred to the assay plate by a pintool work station. The plates were incubated at 37 C for 40 hours. The fluorescence intensity were measured at 0h, 8h, 16h, 24h, 32h and 40h time points using ViewLux plate reader during compound treatment.
For `O=S(=O)(c1ccc(OCc2ccccc2)cc1)c1ccccc1O`, the Potency was “inactive”. For `Cc1cc(Br)ccc1NC(=O)CCl`, the Potency was 30.9 µM (active). In the case of `CCN(CCC#N)c1ccc(N=Nc2ccc([N+](=O)[O-])cc2)cc1`, the Potency is reported as “inactive”. In the case of `CC(C)(C)c1ccc(OC2CCCCC2O)cc1` (stereo not given), the Potency is reported as 49 µM (active). In the case of `C=C[Si](C)(C)Cl`, the cytotoxicity increase is reported as -9.04% [at 6.97 µM]. With `N#CCCOCCC#N` the Potency was “inactive”. With `C=C1C(CCl)(CCl)C2(Cl)C(Cl)C(Cl)C1(Cl)C2(Cl)Cl` (stereo not given) the Potency was 48.4 µM (active). For `CN(C)CCOc1ccc(/C(=C(/CCCl)c2ccccc2)c2ccccc2)cc1`, the Potency was 45.8 µM (active). For `CCCCCc1ccc(O)cc1`, the Potency was 34.7 µM (active). For `CCCCCCCCCCCCS(=O)(=O)Cl`, the cytotoxicity increase was -2.77% [at 15.8 µM]. For `CC(c1cc(C(C)(C)C)cc(C(C)(C)C)c1O)c1cc(C(C)(C)C)cc(C(C)(C)C)c1O`, the Potency was “inactive”. For `Cc1ccc(N=Nc2c(O)ccc3ccccc23)c(C)c1`, the Potency was “inactive”. In the case of `Nc1cc([N+](=O)[O-])cc(Cl)c1O`, the Potency is reported as “inactive”. For `CC/C(=C(/c1ccc(O)cc1)c1ccc(OCCN(C)C)cc1)c1ccccc1`, the Potency was 20.4 µM (active). For `Oc1ccc(Cl)cc1C1CCCC1`, the Potency was 49 µM (active). With `Cc1c(Cl)c(=O)oc2cc(O)ccc12` the Potency was “inactive”. For `CCCCCCCCCCCCCCCCC(C(=O)O)C(O)(CC(=O)O)C(=O)O` (stereo not given), the Potency was “inactive”. In the case of `N#Cc1ccc(C/C(=N/NC(=O)Nc2ccc(OC(F)(F)F)cc2)c2cccc(C(F)(F)F)c2)cc1`, the Potency is reported as “inactive”. With `CN(C[C@@H](CC[N+]12CCC(C3CCCCC3)(CC1)CC2)c1ccc(Cl)c(Cl)c1)C(=O)c1cc(C(F)(F)F)cc(C(F)(F)F)c1` the Potency was 27.5 µM (active). `COc1cc2ncnc(Nc3cccc(Cl)c3)c2cc1OC` showed a cytotoxicity increase of -0.731% [at 15.8 µM]. With `CN(C/C=C/c1ccccc1)Cc1cccc2ccccc12` the Potency was 21.3 µM (active). With `C/C(=C\c1ccc(C(=O)O)cc1)c1ccc2c(c1)C(C)(C)CCC2(C)C` the Potency was “inactive”. With `Nc1ccc(F)c([N+](=O)[O-])c1` the Potency was “inactive”. For `O=c1[nH]cccc1O`, the Potency was “inactive”. With `Cc1ccc2nc(-c3ccc(N)cc3)sc2c1S(=O)(=O)O` the Potency was “inactive”. With `COCCC(=O)OC` the Potency was “inactive”. For `N#Cc1nc(Cl)c(Cl)c(Cl)c1Cl`, the Potency was 1.55 µM (active). In the case of `CC(=O)[C@]1(O)Cc2c(O)c3c(c(O)c2[C@@H](O[C@H]2C[C@H](N)[C@H](O)[C@H](C)O2)C1)C(=O)c1ccccc1C3=O`, the Potency is reported as “inactive”. With `CCCCCCCCc1ccc(Nc2ccc(CCCCCCCC)cc2)cc1` the Potency was “inactive”. `O=C(O)CN(CCCN(CC(=O)O)CC(=O)O)CC(=O)O` gave a cytotoxicity increase of 0.268% [at 15.8 µM]. For `c1ccc(-c2ccc(C(c3ccccc3)n3ccnc3)cc2)cc1` (stereo not given), the Potency was “inactive”. With `C=Cc1ccncc1` the Potency was “inactive”. With `Cc1cccc(C)c1C` the Potency was “inactive”. For `O=C1CCCCCCCCCCCCCC1`, the Potency was 43.6 µM (active). With `O=C(c1ccccc1)c1ccc(Cl)cc1` the Potency was “inactive”. For `Nc1c(Br)cc([N+](=O)[O-])cc1Br`, the Potency was “inactive”. In the case of `CCCC(=O)c1cc(O)c(O)cc1O`, the Potency is reported as “inactive”. With `NCc1ccco1` the Potency was “inactive”. For `CC(CC(C)(C)C)CC(C)(C)CC(C)(C)C` (stereo not given), the Potency was “inactive”. With `c1ccc(-c2nc3ccccc3[nH]2)cc1` the Potency was “inactive”.
